# Data published in PubChem BioAssay (NCI).
# About 83,000 compounds went through this panel and 20% of them were active in at least one assay; those are over-represented in the sample as a whole.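 For each line, cells grew in 96-well plates with the test compound present at a single concentration for 48 hours.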 A number with no mark means an inactive call. Activity calls are given as the source filed them. The calls were made as follows: active = growth percent below 10; inactive = the rest.
# Tests used:
# Assay in all cases: NCI-60 one-dose screen, 48 h (100 = growth as untreated, 0 = no growth, -100 = all killed)
# Details in all cases: 10 µM unless noted
# NCI-H23 lung = tested on: NCI-H23 lung
# NCI-H226 lung = tested on: NCI-H226 lung
# NCI-H322M lung = tested on: NCI-H322M lung
# HOP-62 NSCLC = tested on: HOP-62 NSCLC
# NCI-H460 lung = tested on: NCI-H460 lung
# HOP-92 NSCLC = tested on: HOP-92 NSCLC
# NCI-H522 lung = tested on: NCI-H522 lung
# A549/ATCC NSCLC = tested on: A549/ATCC NSCLC
# 786-0 renal = tested on: 786-0 renal
# COLO 205 colon = tested on: COLO 205 colon
# DU-145 prostate = tested on: DU-145 prostate
# K-562 leukemia = tested on: K-562 leukemia
# MALME-3M melanoma = tested on: MALME-3M melanoma
# MDA-MB-231 breast = tested on: MDA-MB-231 breast
# RXF 393 renal = tested on: RXF 393 renal
# SF-268 CNS = tested on: SF-268 CNS
# SF-295 CNS = tested on: SF-295 CNS
# SF-539 CNS = tested on: SF-539 CNS
# UACC-257 melanoma = tested on: UACC-257 melanoma
# M14 melanoma = tested on: M14 melanoma
Structure (SMILES),growth (NCI-H23 lung),growth (NCI-H226 lung),growth (NCI-H322M lung),growth (HOP-62 NSCLC),growth (NCI-H460 lung),growth (HOP-92 NSCLC),growth (NCI-H522 lung),growth (A549/ATCC NSCLC),growth (786-0 renal),growth (COLO 205 colon),growth (DU-145 prostate),growth (K-562 leukemia),growth (MALME-3M melanoma),growth (MDA-MB-231 breast),growth (RXF 393 renal),growth (SF-268 CNS) [%],growth (SF-295 CNS),growth (SF-539 CNS),growth (UACC-257 melanoma) [%],growth (M14 melanoma)
CCCCC1=c2c([nH]c3ccc(OC)cc23)=NC2C=CC=NC12 (stereo not given),81.4%,89.3%,86.1%,90.8%,80.7%,103%,83.8%,103%,110%,106%,98.8%,72.1%,108%,79.9%,92.8%,93.1,106%,93.7%,126,101%
O=S(=O)(O)c1ccc(N=NSc2ccc3ccccc3c2)cc1,93.4%,106%,92.8%,108%,98.1%,86.4%,97%,100%,102%,108%,103%,118%,92.3%,102%,117%,98.8,97.4%,100%,113,92.9%
Nc1cc(N)c(S(=O)(=O)O)cc1N=Nc1cc([N+](=O)[O-])ccc1O,94.5%,101%,94.9%,90.6%,104%,89.4%,88.3%,95.7%,110%,108%,111%,80.8%,103%,103%,103%,102,107%,102%,99.2,100%
C#C[C@@]1(O)[C@@H](CO)O[C@@H](n2cc(Cl)c3c(N)ncnc32)[C@@H]1O,0.604% (active),1.13% (active),-3.01% (active),-4.82% (active),-19.1% (active),-27.1% (active),-29% (active),-31.1% (active),-58.8% (active),-39.4% (active),4.44% (active),4.99% (active),-19.5% (active),-6.34% (active),-33.4% (active),15.3,-26.8% (active),-54.3% (active),40.9,-25.8% (active)
COc1ccc(/C=C/C(=O)c2ccc(NC(=O)CSc3nnc(-c4ccc(OC)c(OC)c4)n3-c3ccccc3)cc2)cc1,21.3%,80.7%,99.1%,48.5%,91.3%,52.7%,-60.9% (active),80%,-67% (active),26.7%,40.8%,8.42% (active),-75% (active),1.36% (active),94.4%,80.6,91.4%,87.5%,90,36.2%
C1=CC2=CC=C3C=CC=C4C(c5nc6c7ccccc7c7ccccc7c6[nH]5)=CC(=C1)C2C34 (stereo not given),98.1%,23.8%,90.9%,68.7%,98.9%,72.9%,82.5%,89.7%,98.2%,120%,105%,90.4%,117%,76.8%,99.8%,85.4,113%,101%,105,99.3%
NC(=N\N=C\c1ccccc1O)/C(N)=N/N=C/c1ccccc1O,90.9%,96%,80.5%,84.5%,70.1%,76.2%,63.5%,73.6%,85.2%,97.1%,80.1%,71.1%,79%,83.6%,106%,78.8,77.7%,81.3%,84.3,79%
CCn1cc(C(=O)O)c(=O)c2cc(F)c(N3CCN(CC(=O)Nc4ccc(/C(C)=N/OC)cc4)CC3)cc21,90.6%,97.9%,80.2%,88.8%,104%,84.8%,84.8%,95.8%,91.7%,102%,104%,92.5%,103%,85.9%,100%,94.1,92.3%,92.7%,91.3,99.4%
O=C1CC(c2ccc(O)c(O)c2)Oc2cc(O)c([C@@H]3O[C@H](CO)[C@@H](O)[C@H](O)[C@H]3O)c(O)c21 (stereo not given in full),106%,98.9%,113%,105%,99.1%,113%,100%,94.8%,99.5%,108%,105%,96.8%,110%,101%,103%,102,103%,100%,106,102%
C=C1C(=O)O[C@H]2[C@H]1CC/C(COC(=O)c1cccnc1)=C\CC[C@@]1(C)O[C@@H]21,79%,78.5%,104%,85.2%,84.8%,49.2%,28.7%,80.1%,63.8%,52.9%,16.4%,16.4%,66.9%,79.9%,46%,90.7,102%,60.2%,57.8,58.3%
CSc1nc(-c2ccc(F)cc2)c(C#N)c(N2CCOCC2)n1,101%,80%,92.6%,97.3%,102%,73.9%,90.1%,88.6%,93.7%,106%,101%,92.9%,116%,92.5%,91.3%,93.5,92.2%,94.9%,91.9,107%
CCOC(=O)c1c(-c2ccc(O)cc2)c(C#N)c2c(C#N)c(N)nn2c1N,72.6%,69.3%,95.1%,66.6%,74.3%,41.7%,39.2%,80.7%,93%,74.6%,83%,19.8%,39.4%,67%,76.2%,71.8,79.9%,66.9%,93,45.2%
C#Cc1cccc(Nc2ncnc3ccc(NC(=O)c4ccccc4)cc23)c1,86.9%,85.9%,21.7%,102%,76.8%,65%,53.5%,70.9%,76.7%,99.7%,50.9%,63.6%,104%,95.6%,58.5%,74.7,89.7%,90.5%,99.6,90.6%
O=C(Nc1nc(-c2ccccc2)cs1)c1cc(-c2ccc(Br)cc2)nc2ccccc12,51.6%,46.3%,81.5%,57.1%,31.3%,6.1% (active),43.5%,36.5%,65.4%,56.2%,68.7%,24.3%,112%,57.8%,65.7%,53.8,49.9%,63%,56,75.3%
Cc1nnc(/N=C2\NC(=O)/C(=C/c3ccsc3)S2)s1,89.8%,96%,92.2%,80.8%,67.5%,96.6%,78.1%,100%,94.6%,92.2%,98.7%,97.4%,80.8%,108%,99.8%,85.1,85.9%,99.7%,108,92%
